Laboratory results as given in PubChem BioAssay AID1159580 (chemical genetic matrix, 2015).
Where “and” joins values, the source holds several entries; their conditions need not be identical. Equal values may be shown once. In all, about 5,500 compounds went through this assay and about 2,000 (36%) were called active. Roughly 18% stayed inconclusive and do not appear here. No stated cut-off is given here; in the data, active means normalized growth mostly below about 0.91 (no sharp cut-off); inconclusive means no clear call, values can overlap the other calls; inactive means mostly above about 0.92. The list shows a part of the results.

Assay: chemical genetic growth profiling, strain panel (AID 1159580);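 further: tested at 20 µM; growth read once vehicle control cultures reached saturation at 30 °C; 1 = growth at the plate median or of vehicle wells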
Settings: S. cerevisiae deletion strains, growth OD

Measured: normalized growth

O=C(NCO)c1cccnc1
inactive: locus YAL013W, strain DEP1, stronger effect = lower value 0.99 | locus YAL021C, strain ccr4, stronger effect = lower value 1.02 | locus YAL026C, strain drs2, stronger effect = lower value 1.01 | locus YAL030W, strain snc1, stronger effect = lower value 1.01 | locus YBL061C, strain skt5, stronger effect = lower value 1.01 | locus YBR009C, strain hhf1, stronger effect = lower value 0.998 | locus YBR021W, strain FUR4, stronger effect = lower value 1.04 | locus YBR023C, strain chs3, stronger effect = lower value 1 | locus YBR171W, strain sec66, stronger effect = lower value 1.03 | locus YBR229C, strain ROT2, stronger effect = lower value 0.997 | locus YBR231C, strain swc5, stronger effect = lower value 1 | locus YBR279W, strain paf1, stronger effect = lower value 1.01 | locus YCL011C, strain gbp2, stronger effect = lower value 1.01 | locus YCL016C, strain dcc1, stronger effect = lower value 1.01 | locus YCL029C, strain bik1, stronger effect = lower value 0.971 | locus YCL061C, strain MRC1, stronger effect = lower value 0.999 | locus YCL069W, strain vba3, stronger effect = lower value 1 | locus YCR088W, strain abp1, stronger effect = lower value 1 | locus YDL005C, strain med2, stronger effect = lower value 1 | locus YDL035C, strain GPR1, stronger effect = lower value 0.985 | locus YDL040C, strain nat1, stronger effect = lower value 1.01 | locus YDL074C, strain BRE1, stronger effect = lower value 1 | locus YDL101C, strain DUN1, stronger effect = lower value 0.99 | locus YDL134C, strain PPH21, stronger effect = lower value 0.988 | locus YDL185W, strain tfp1, stronger effect = lower value 1.01 | locus YDL192W, strain arf1, stronger effect = lower value 0.987 | locus YDR001C, strain nth1, stronger effect = lower value 1 | locus YDR069C, strain doa4, stronger effect = lower value 0.999 | locus YDR101C, strain arx1, stronger effect = lower value 0.991 | locus YDR137W, strain rgp1, stronger effect = lower value 1.02 | locus YDR150W, strain NUM1, stronger effect = lower value 0.98 | locus YDR159W, strain sac3, stronger effect = lower value 1 | locus YDR162C, strain NBP2, stronger effect = lower value 1 | locus YDR195W, strain ref2 0.993 | locus YDR297W, strain sur2, stronger effect = lower value 1.01 | locus YDR318W, strain mcm21, stronger effect = lower value 0.978 | locus YDR334W, strain swr1, stronger effect = lower value 1.01 | locus YDR335W, strain msn5, stronger effect = lower value 1.01 | locus YDR388W, stronger effect = lower value 0.989 | locus YDR392W, strain spt3, stronger effect = lower value 0.893 | locus YDR502C, strain sam2, stronger effect = lower value 0.996 | locus YEL003W, strain gim4, stronger effect = lower value 1.01 | locus YEL037C, strain rad23, stronger effect = lower value 1.02 | locus YEL061C, strain CIN8 (second series), stronger effect = lower value 1.01 | locus YEL061C, strain CIN8, stronger effect = lower value 0.996 | locus YER015W, strain faa2, stronger effect = lower value 1 | locus YER016W, strain bim1, stronger effect = lower value 1.01 | locus YER110C, stronger effect = lower value 0.97 | locus YER111C, strain swi4, stronger effect = lower value 1 | locus YER155C, strain BEM2 (second series), stronger effect = lower value 1.01 | locus YER155C, strain BEM2, stronger effect = lower value 0.996 | locus YER167W, strain BCK2, stronger effect = lower value 0.982 | locus YFR010W, strain ubp6, stronger effect = lower value 1.01 | locus YGL078C, strain dbp3, stronger effect = lower value 0.979 | locus YGL086W, strain mad1, stronger effect = lower value 0.983 | locus YGL167C, strain pmr1, stronger effect = lower value 1.01 | locus YGL173C, strain kem1, stronger effect = lower value 1.01 | locus YGL227W, strain vid30, stronger effect = lower value 1 | locus YGL240W, strain doc1, stronger effect = lower value 0.988 | locus YGL248W, strain PDE1, stronger effect = lower value 0.994 | locus YGL253W, strain hxk2, stronger effect = lower value 1.01 | locus YGR078C, strain PAC10, stronger effect = lower value 0.995 | locus YGR135W, strain pre9, stronger effect = lower value 1.02 | locus YGR229C, strain SMI1, stronger effect = lower value 1.01 | locus YGR252W, strain gcn5, stronger effect = lower value 1.01 | locus YHR013C, strain ard1, stronger effect = lower value 0.984 | locus YHR027C, strain rpn1, stronger effect = lower value 1.01 | locus YHR030C, strain SLT2, stronger effect = lower value 0.984 and 0.995 | locus YHR079C, strain IRE1 (second series), stronger effect = lower value 0.989 | locus YHR079C, strain IRE1, stronger effect = lower value 0.992 | locus YHR094C, strain hxt1, stronger effect = lower value 0.982 | locus YHR129C, strain ARP1, stronger effect = lower value 0.994 | locus YHR142W, strain chs7, stronger effect = lower value 1.02 | locus YHR200W, strain rpn10, stronger effect = lower value 0.981 | locus YIL066C, strain RNR3, stronger effect = lower value 0.98 | locus YIL073C, strain SPO22, stronger effect = lower value 0.894 | locus YIL125W, strain kgd1, stronger effect = lower value 0.975 | locus YIR030C, strain dcg1, stronger effect = lower value 0.992 | locus YJL092W, strain hpr5, stronger effect = lower value 1.01 | locus YJL095W, strain BCK1 (second series), stronger effect = lower value 1 | locus YJL095W, strain BCK1, stronger effect = lower value 1.01 and 0.998 | locus YJL115W, strain asf1, stronger effect = lower value 1 | locus YJL129C, strain trk1, stronger effect = lower value 1.01 | locus YJL134W, strain LCB3, stronger effect = lower value 0.988 | locus YJL154C, strain vps35, stronger effect = lower value 1 | locus YJL164C, strain tpk1, stronger effect = lower value 0.998 | locus YJL166W, strain qcr8, stronger effect = lower value 1.01 | locus YJL168C, strain set2, stronger effect = lower value 0.982 | locus YJL187C, strain SWE1 (second series), stronger effect = lower value 0.982 | locus YJL187C, strain SWE1, stronger effect = lower value 1 | locus YJR043C, strain POL32, stronger effect = lower value 0.983 | locus YJR066W, strain TOR1, stronger effect = lower value 0.906
